Source: PubChem
TrxR1 inh: blocks rat thioredoxin reductase 1. AID 588453. hit rate 1% among 390,000. Potency, µM (series often up to 114 µM), for the others: top-dose activity change, negative = inhibition, hits mostly inhibitors. O89049. recombinant rTrxR1, NADPH fluorescence consumption, selenite substrate; also: potency is read from the fitted curve at half-maximal effect; nearly all actives have a fitted effect of over 65% in size
Target sequence (O89049 whole entry, looked up): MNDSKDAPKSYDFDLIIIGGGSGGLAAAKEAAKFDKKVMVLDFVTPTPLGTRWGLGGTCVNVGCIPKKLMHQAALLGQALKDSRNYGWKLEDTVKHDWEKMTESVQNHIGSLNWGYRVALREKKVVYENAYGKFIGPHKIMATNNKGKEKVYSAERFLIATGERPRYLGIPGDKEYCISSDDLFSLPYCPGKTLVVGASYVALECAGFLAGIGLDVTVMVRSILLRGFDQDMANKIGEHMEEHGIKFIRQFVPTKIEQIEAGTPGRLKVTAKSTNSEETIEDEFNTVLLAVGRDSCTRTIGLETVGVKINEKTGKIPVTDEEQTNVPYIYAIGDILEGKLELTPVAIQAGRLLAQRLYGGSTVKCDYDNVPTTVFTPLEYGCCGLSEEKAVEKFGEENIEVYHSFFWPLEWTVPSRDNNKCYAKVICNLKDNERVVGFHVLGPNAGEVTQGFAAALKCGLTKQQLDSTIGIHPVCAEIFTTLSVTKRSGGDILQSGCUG
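Rat TrxR1 (90 nM in the dispensed reagent) was pre-reduced with 400 uM NADPH for 5 min at room temperature, then incubated with compound for 15 min. After 400 uM selenite was added, NADPH fluorescence (Ex 340/Em 450 nm) was followed for 8 min.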
TrxR1 substrate: substrates of rat thioredoxin reductase 1 | O89049 | purified TrxR1 substrate turnover, NADPH consumption readout | Potency, µM (doses to about 114 µM), for inactives: top-dose activity change, negative = substrate turnover | hit rate 0.01% among 390,000; also: potency is read from the fitted curve at half-maximal effect; nearly all actives have a fitted effect of over 50% in size
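Rat TrxR1, dispensed at 90 nM, was prereduced with 400 uM NADPH (final) for 5 min at ~22 deg C, then incubated with compound 15 min before 400 uM selenite. A first-read NADPH fluorescence drop versus no-compound background flagged substrates.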
mIDH1 inhibitor: inhibitors of human mutant IDH1 R132H | O75874 | Potency, µM (titrated, usually from 76.6 µM), for inactives: at the top dose activity change, negative = inhibition, most hits filed as inhibitors | AID 602179 | IDH1-R132H enzyme, NADPH consumption, diaphorase/resazurin fluorescence | hit rate 0.093% among 390,000; also: potency is read from the fitted curve at half-maximal effect; nearly all actives have a fitted effect of over 65% in size
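IDH1-R132H (0.5 ug/mL) preincubated 30 min with compound, then NADPH (0.016 mM) and alpha-KG (2 mM) added; 80 min at RT, pH 7.5. Remaining NADPH coupled via diaphorase/resazurin to fluorescence (540/590 nm); concentration-response curves normalized to no-enzyme control.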
Coupling enz: inhibits coupling enzyme system, counter-screen for aldolase hits; coupling enzyme system counterscreen, AmpLite Red fluorescence; activity change, negative = inhibition, % at 58.2 µM, hits read low; hit rate 0.67% among 290,000; AID 2472; in the data active = activity change below about -30%
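Compounds tested against the coupling enzymes alone at 57.5 uM final; readout was AmpLite Red fluorescence (525/598 nm) after 20 min at RT.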
Eya2 phos inh: blocks the phosphatase activity of human Eya2; AID 488837; recombinant Eya2, OMFP fluorescence dephosphorylation (OMFP is methylfluorescein phosphate); hit rate 0.006% among 330,000; Potency, µM (doses to about 76.9 µM), without a hit: at the top dose activity, negative = inhibition, usual class: inhibitors; also: potency is read from the fitted curve at half-maximal effect
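Eya2 (0.2 uM) preincubated 10 min at ambient with compound, then OMFP substrate added at 50 uM; 10 min reaction in 50 mM HEPES pH 7.5, 50 mM NaCl, 5 uM MgCl2, 0.05% BSA, 1 mM DTT. Fluorescence read at Ex 485/Em 525 nm.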
Active calls of the source: *; ? = inconclusive; . = not tested or not shown; [ ] = dose if it differs, or a comment. Sampled rows, rich in hits. Any-hit rate of the full collection: about 1.5%. Unless noted, calls follow the shape of the dose curve; as a rule, active = well fitted curve in the direction sought with a large enough effect; inconclusive = small, poorly fitted or top-dose-only effect, or another doubt; inactive = no such curve, though single readings can be large; an effect the other way counts as inactive or inconclusive. % is scaled to controls: 0 for no effect and ±100 for the full control effect.

SMILES	TrxR1 inh	TrxR1 substrate	mIDH1 inhibitor	Coupling enz	Eya2 phos inh
COc1ccc(CC2=C(O)c3ccccc3C(=O)C2=O)cc1	?	0%	17%	-2	-7%
Cc1cc(C(=O)COC(=O)c2cc(O)c3ccccc3c2O)c(C)n1CC1CCCO1 (centres undefined)	-66%	13%[57.1 µM]	14%	-46*	21%
COCCCNC(=O)c1ccc2c3c(onc13)-c1ccccc1C2=O	-34%[57.1 µM]	-4%[57.1 µM]	9%	-32*	-20%
COCCn1c(=NC(=O)CCS(=O)(=O)c2ccccc2)sc2ccccc21	7.1µM*	4%	5%	.	.
CC(C)NS(=O)(=O)c1ccc(CCC(=O)N2CCC(C(N)=O)CC2)cc1	9%	0%	4%	-31*	-3%
COc1cc2c(cc1CC=C(C)C)C(=O)C[C@@H](c1ccc(O)cc1)O2	.	.	.	1	.
Cc1cc[n+](-c2nc3ccccc3nc2C(=C=[N-])C#N)cc1	-6%[57.1 µM]	18%[57.1 µM]	6%	-41*	-3%
C#CC(=O)N(c1cccc(OC)c1)C(C(=O)NC1CCCC1)c1cccs1 (centres undefined)	?	11%	-12%	1	-6%
CCOC(=O)C1CCN(c2nc(C)cc(C)c2C#N)CC1	10%	41%	0%	0	-3%
CC1=C(C)/C(=N/OC(=O)c2cccc([N+](=O)[O-])c2)C=CC1=O	8.9µM*	-6%	9%	-8	-18%
COc1ccc(NC(=S)N(CCC(C)C)C2CCN(C(C)C)CC2)cc1Cl	60%	-3%	-14%	-47*	6%
CC(C)(C)c1ccc(C(=O)CC(Sc2ccc(Cl)cc2)C(=O)O)cc1 (centres undefined)	56µM*	-6%	-8%	22	-4%
Cc1nn(-c2ccccc2)c2c1C1(C(=O)N(C)c3ccccc31)C(C#N)=C(N)O2 (centres undefined)	11%	-4%	-1%	-44*	14%
Fc1ccc(N=C2NN=C(c3cc(F)ccc3F)CS2)cc1	22%	12%[57.1 µM]	11µM*	0	-1%
CC1(C)CC(=O)C2=C(C1)N(c1ccccc1)C(N)=C(C#N)C2c1ccccc1 (centres undefined)	-24%[57.1 µM]	1%[57.1 µM]	-2%	-1	3%
O=C(/C=C/c1ccco1)N(Cc1ccc(Cl)cc1)C1CCS(=O)(=O)C1 (centres undefined)	25µM*	5%	15%	3	17%
COc1ccc(-c2nnc3n2N=C(c2ccccc2OC)CS3)c(OC)c1	.	.	.	0	.
CCOc1ccc(C(NC(C)=O)c2ccc(OC)c(OC)c2)cc1 (centres undefined)	17%[57.1 µM]	1%[57.1 µM]	4%	5	-9%
O=C(CN1CCN(S(=O)(=O)c2ccc(Cl)cc2)CC1)c1ccc(O)c(O)c1	25µM*	-9%	0%	.	8%
O=C(/C=C/c1ccc(OC(F)F)cc1)OCC(=O)N1CCN(C(=O)c2ccco2)CC1	3%	3%	-2%	2	1%
O=C1OC(c2cccs2)=N/C1=C/c1ccc(-c2cccc(C(=O)O)c2)o1	35µM*	-17%	5%	1	13%
O=C(CSc1ccc(C(F)(F)F)cn1)Nc1ccccc1	?	-8%[57.1 µM]	7%	-1	17%
Cc1ccc(NC2=C/C(=N/S(=O)(=O)c3cccs3)c3ccccc3C2=O)cc1	11%	2%	13%	-42*	-8%
CCOC(=O)c1sc(NC(=O)c2cc(-c3ccc(C)cc3)nc3ccccc23)c(C#N)c1C	?	-6%	-9%	5	-22%
O=C(Oc1ccc(N(C(=O)c2ccncc2)S(=O)(=O)c2ccc(Cl)cc2)cc1)c1ccncc1	?	6%	4%	-2	3%
SMILES	TrxR1 inh	TrxR1 substrate	mIDH1 inhibitor	Coupling enz	Eya2 phos inh
O=C(/C=C/c1cccc([N+](=O)[O-])c1)c1ccc([N+](=O)[O-])o1	1.1µM*	-5%	?	.	.
CCN(CC)/[N+]([O-])=N/Oc1ccc([N+](=O)[O-])cc1[N+](=O)[O-]	14µM*	-11%	.	.	.
O=C1C=C(Nc2ccccc2)C(=O)c2ccccc21	4%[57.1 µM]	1%[57.1 µM]	-1%	-19	-10%
CCSc1nnc(NC(=O)c2nc(S(=O)(=O)Cc3ccc(F)cc3)ncc2Cl)s1	25µM*	-1%	9%	.	-19%
COC(=O)C1=C(C)N(Cc2ccccc2)C(=O)/C1=C\c1ccco1	50µM*	11%	0%	2	-1%
Nc1nnc(-c2ccco2)s1	-7%	1%	-1%	-4	-12%
